p53 reactivator – re-activators of mutant p53; H1299 p53-A138V BP100-luciferase reporter, luminescence, 24 h; Potency, µM (doses to about 92.2 µM), inactives show top-dose activity change, positive = activation, most hits filed as activators; 0.063% of 320,000 active; AID 504706; also: potency is read from the fitted curve at half-maximal effect; % of control where 0% means no effect; nearly all actives have a fitted effect of over 45% in size
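p53-null H1299 cells stably carrying temperature-sensitive p53-A138V and a BP100-luciferase reporter were pinned with compounds (4-point, 1:5 series) and held 24 hrs at 37 deg C. Luminescence was read 10 min after detection reagent.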
hERG WT inh – KCNH2 (human, wildtype) channel inhibition. U2OS, BacMam KCNH2, thallium flux FluxOr; stronger effect = lower value. activity change, % at 1.84 µM. 0.37% of 340,000 active. AID 720551;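 active = maximum activity change below -70%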; also: % is scaled to controls: 0 for no effect and ±100 for the full control effect
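U2OS cells were transduced with wild-type KCNH2 virus (2.03 x 10^8 / mL) for 4 h at room temperature, then cultured overnight at 37 C. Thallium flux was read with FluxOr dye. Rate constants were normalized to DMSO controls.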
MmCpn inh – blocks the Methanococcus maripaludis chaperonin Mm-Cpn. purified Mm-Cpn ATPase, ADP Transcreener TR-FRET. Potency, µM (series often up to 76.9 µM), inactives show top-dose activity, negative = inhibition, usual class: inhibitors. 0.031% of 330,000 active; also: potency is read from the fitted curve at half-maximal effect; % is scaled to controls: 0 for no effect and ±100 for the full control effect; nearly all actives have a fitted effect of over 80% in size
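Quantitative HTS used 25 nM Mm-CPN and 10 uM ATP in magnesium/KCl Tris buffer, pH 7.4, with 1 mM DTT. Hydrolysis ran 30 min at 37°C; ADP was read by HTRF.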
uPA surface inh – inhibitors of cell surface uPA generation. cell surface uPA generation assay, qHTS. Potency, µM (top dose mostly 38.3 µM), inactives show top-dose activity change, negative = inhibition, most hits filed as inhibitors. 0.31% of 330,000 active; active = well fitted inhibition curve with a large enough effect; tested in mouse RAW 264.7 cells; also: potency is read from the fitted curve at half-maximal effect; % is scaled to controls: 0 for no effect and ±100 for the full control effect; nearly all actives have a fitted effect of over 55% in size
ASM inhibitor – blocks human secretory acid sphingomyelinase | P17405 | placental ASM, HMU-PC fluorogenic substrate, 60 min | Potency, µM (doses to about 57.5 µM), inactives show top-dose activity change, negative = inhibition, actives largely listed as inhibitors | 0.006% of 340,000 active; also: potency is read from the fitted curve at half-maximal effect
Target sequence (P17405 47-631 limits assumed): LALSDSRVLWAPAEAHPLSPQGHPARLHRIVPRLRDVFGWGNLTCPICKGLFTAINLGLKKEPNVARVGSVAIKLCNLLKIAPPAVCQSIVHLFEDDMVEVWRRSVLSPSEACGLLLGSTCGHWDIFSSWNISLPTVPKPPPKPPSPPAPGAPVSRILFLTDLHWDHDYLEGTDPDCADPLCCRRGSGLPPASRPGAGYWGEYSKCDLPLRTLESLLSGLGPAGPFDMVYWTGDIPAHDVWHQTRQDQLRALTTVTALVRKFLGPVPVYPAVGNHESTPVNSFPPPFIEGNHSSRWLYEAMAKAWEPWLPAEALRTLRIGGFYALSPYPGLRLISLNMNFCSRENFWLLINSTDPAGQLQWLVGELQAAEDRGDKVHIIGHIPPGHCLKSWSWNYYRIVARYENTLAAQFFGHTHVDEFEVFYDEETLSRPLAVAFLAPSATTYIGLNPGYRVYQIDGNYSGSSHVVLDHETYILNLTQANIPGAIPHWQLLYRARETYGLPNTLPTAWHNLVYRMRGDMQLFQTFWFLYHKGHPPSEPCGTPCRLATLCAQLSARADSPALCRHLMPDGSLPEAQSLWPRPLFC
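Fluorescence read-out (Ex 386 nm, Em 447 nm) after stopping the reaction at pH 10. Enzyme: ASM from human placenta; substrate HMU-PC0, 9 uM final; 60 min, 37 °C. Compound preincubation 10 min, ambient temperature.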
KCNH2 3.1 inh – KCNH2 3.1 (human) potassium channel inhibition; U2OS KCNH2 3.1, thallium flux FluxOr; stronger effect = lower value; activity change, % (tested at about 1.8 µM); 0.95% of 340,000 active; AID 720553;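 active = maximum activity change below -70%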;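 also: thallium influx rate constant from kinetic fluorescence after stimulation buffer; % is scaled to controls: 0 for no effect and ±100 for the full control effect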
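Thallium flux read-out: FluxOr dye with Red40 quencher in HBSS/HEPES, 45 min at RT. Rate constants from kinetic reads were normalized to positive and negative DMSO controls. Cells: U2OS virally expressing the 3.1 isoform.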
An asterisk follows results filed as active. Rows were chosen to be rich in hits. Some 1.4% of all compounds tested hit in one or more screens of this group. Unless noted, calls follow the shape of the dose curve; as a rule, active = well fitted curve in the direction sought with a large enough effect; inconclusive = small, poorly fitted or top-dose-only effect, or another doubt; inactive = no such curve, though single readings can be large; an effect the other way counts as inactive or inconclusive.

Results for Cc1cc(C)cc(N(CC(=O)NCc2ccco2)C(=O)CCC(=O)Nc2nccs2)c1 ?
p53 reactivator: 2.7%; hERG WT inh: 6.2; MmCpn inh: 2.2%; uPA surface inh: 4.0%; ASM inhibitor: 2.8%; KCNH2 3.1 inh: -71.8*

What do the screens show for `Cc1ccc(N(CC(=O)NCc2ccco2)C(=O)CCC(=O)Nc2nccs2)cc1`?
p53 reactivator: -2.0%; hERG WT inh: -0.1; MmCpn inh: 0.2%; uPA surface inh: -1.6%; ASM inhibitor: -0.5%; KCNH2 3.1 inh: 4.2

How did CC(OC(=O)c1ccc2ccccc2c1)C(=O)N(C)Cc1ccccc1 (stereo not given) do in these assays?
p53 reactivator: 3.3%; hERG WT inh: -5.5; MmCpn inh: 1.0%; uPA surface inh: inconclusive; ASM inhibitor: -4.8%; KCNH2 3.1 inh: 9.3

Results for Cc1noc(C)c1CSCC(=O)N1CCN(c2ccc([N+](=O)[O-])cc2)CC1 ?
p53 reactivator: -2.1%; hERG WT inh: 26.6; MmCpn inh: -0.9%; uPA surface inh: -7.0%; ASM inhibitor: -12.6%; KCNH2 3.1 inh: -72.7*

What do the screens show for `Cc1ccc(N2CCN(C(=O)c3ccccc3NC(=O)c3ccccc3C(=O)O)CC2)cc1`?
p53 reactivator: 11.9%; hERG WT inh: -71.7*; MmCpn inh: inconclusive; uPA surface inh: -5.8%; ASM inhibitor: 1.9%; KCNH2 3.1 inh: -9.2

Results for O=C(c1ccc(N2C(=O)c3ccccc3C2=O)cc1)N1CCN(S(=O)(=O)c2ccccc2F)CC1 ?
hERG WT inh: 6.5; KCNH2 3.1 inh: -2.2

Results for CC1(C)C(/C=C/C=C/C=C/C=C2\N(CCCCS(=O)(=O)O)c3ccc4ccccc4c3C2(C)C)=[N+](CCCCS(=O)(=O)[O-])c2ccc3ccccc3c21 ?
hERG WT inh: -1.9; uPA surface inh: 16.0%; ASM inhibitor: -4.3%; KCNH2 3.1 inh: 22.1

What do the screens show for `CC(C)Cc1ccc(CN2CCC(n3nccc3NC(=O)C3CCCC3)CC2)cc1`?
p53 reactivator: 18.0%; hERG WT inh: -73.2*; MmCpn inh: -3.7%; uPA surface inh: -20.2%; ASM inhibitor: -1.0%; KCNH2 3.1 inh: -103.0*

How did COc1ccccc1N1CCN(Cc2nc(N)nc(Nc3ccc(C)c(Cl)c3)n2)CC1 do in these assays?
p53 reactivator: -23.4%; hERG WT inh: -7.1; MmCpn inh: -4.3%; uPA surface inh: -9.4%; ASM inhibitor: -11.4%; KCNH2 3.1 inh: -105.8*

How did COc1cc(OC)cc(-c2cc3ccc(OC)cc3cn2)c1 do in these assays?
p53 reactivator: inconclusive; hERG WT inh: 8.4; MmCpn inh: -0.6%; uPA surface inh: 3.55µM*; ASM inhibitor: -3.2%; KCNH2 3.1 inh: 3.7

How did O=C(c1cc(Br)c(Br)s1)N1CCOCC1 do in these assays?
p53 reactivator: -4.9%; hERG WT inh: -201.0*; MmCpn inh: 2.7%; uPA surface inh: -0.6%; ASM inhibitor: 5.3%; KCNH2 3.1 inh: 7.1

How did CCOC(=O)c1ccc(N2CCOCC2)c(NC(=O)c2nccnc2C(=O)O)c1 do in these assays?
p53 reactivator: 9.4%; hERG WT inh: -2.7; MmCpn inh: -0.9%; uPA surface inh: 2.5%; ASM inhibitor: 2.6%; KCNH2 3.1 inh: 7.9
